{
  "source": "PubChem BioAssay (Tox21)",
  "note": "Where “and” joins values, the source holds several entries; their conditions need not be identical. Identical values can stand only once. Results filed as inconclusive are left out. Entries that show only a call come without a potency. Values without a mark were called inactive. Calls of active or inactive are those of the source. Calls come from the whole dose curve; as a rule, active = well fitted cell-killing curve with a large enough effect in the repeat runs; inconclusive = weak or mixed curves, or effect the other way; inactive = flat fitted curve, though single readings scatter. Potency is the fitted concentration of half-maximal effect.",
  "data": [
    {"assay": "qHTS assay to identify small molecule antagonists of the androgen receptor (AR) signaling pathway using the MDA cell line - cell viability counter screen (AID 743041; note: nearly all actives have a fitted effect of over 45% in size)", "conditions": "MDA-kb2 viability, CellTiter-Fluor, 16 h, cells co-treated with R1881 androgen agonist; series mostly up to 70.3 µM; viability change, negative = cytotoxic: at the top concentration", "excerpt": "National Center for Advancing Translational Sciences [NCATS]\nNIH Chemical Genomics Center [NCGC]\nU.S. Environmental Protection Agency [EPA]\nNational Institutes of Environmental Health Sciences [NIEHS]\nNational Toxicology Program [NTP]\nU.S. Food and Drug Administration [FDA]\nAndrogen receptor (AR), a nuclear hormone receptor, plays a critical role in AR-dependent prostate cancer and other androgen related diseases. Endocrine disrupting chemicals (EDCs) and their interactions with steroid hormone receptors like AR may cause disruption of normal endocrine function as well as interfere with metabolic homeostasis, reproduction, developmental and behavioral functions. To identify the compounds that inhibit AR signaling, MDA-kb2 AR-luc cell line (from ATCC, deposited by Wilson et al.) was used to screen the Tox21 10K compound library. MDA-kb2 AR-luc cell line is human breast carcinoma cell line that was stably transfected with a luciferase reporter gene under control of the MMTV promoter containing response elements for both androgen receptor (AR) and glucocorticoid receptor (GR). The cytotoxicity of the Tox21 compound library against the MDA-kb2 AR-luc cell line was tested in parallel by measuring the cell viability using CellTiter-Fluor assay (Promega, Madison, WI) in the same wells.\nTox21 Assay Protocol Summary:\nMDA-kb2 AR-luc cells were dispensed at 3,000 cells/4 uL/well of culture medium into white wall/solid-bottom 1536-well plates using a Multidrop Combi (ThermoFisher Scientific, Waltham, MA) dispenser. After the assay plates were incubated at a 37C and 0% CO2 for 5 hr, 23 nL of compounds dissolved in DMSO, positive controls or DMSO only was transferred to the assay plate by a Pintool station (Kalypsys, San Diego, CA), followed by addition of 1 uL of agonist (R1881) in culture medium using a Bioraptr Flying Reagent Dispenser (FRD) workstation (Beckman Coulter, Indianapolis, IN, USA). The plates were incubated at a 37C and 0% CO2 for 16 h. After 15.5 h incubation, 1uL of CellTiter-Fluor reagent (Promega) was added using a Bioraptr FRD to each plate for measuring cytotoxicity. The fluorescence intensity was quantified on a ViewLux plate reader (PerkinElmer, Shelton, CT) following 30 min incubation at 37C and 0% CO2.", "units": {"viability change, negative = cytotoxic": "%"}, "values": [
      {"smiles": "C=CCNC(N)=S", "Potency": "inactive"},
      {"smiles": "O=C(O)c1ccc(C(=O)O)cc1", "Potency": "inactive"},
      {"smiles": "N[C@@H](Cc1cc(I)c(Oc2cc(I)c(O)c(I)c2)c(I)c1)C(=O)O", "Potency": "inactive"},
      {"smiles": "Cc1ccc2oc(=O)ccc2c1", "Potency": "inactive"},
      {"smiles": "C[C@H]1C[C@@H]2[C@H]([C@@H](O)C[C@@]3(C)[C@H]2CC[C@]3(O)C(=O)CO)[C@@]2(C)C=CC(=O)C=C12", "Potency": "inactive"},
      {"smiles": "CC(=O)CC(=O)Nc1ccccc1", "Potency": "inactive"},
      {"smiles": "CC[C@H](C)C(=O)O[C@H]1C[C@@H](C)C=C2C=C[C@H](C)[C@H](CC[C@@H]3C[C@@H](O)CC(=O)O3)[C@H]21", "Potency": "inactive"},
      {"smiles": "CCC(O)OCCCOC", "note": "(stereo not given)", "Potency": "inactive"},
      {"smiles": "CCCSc1ccc2nc(NC(=O)OC)[nH]c2c1", "Potency": "inactive"},
      {"smiles": "Cc1cnc(C(=O)NCCc2ccc(S(=O)(=O)NC(=O)NC3CCCCC3)cc2)cn1", "Potency": "inactive"},
      {"smiles": "O=C(Oc1ccccc1)c1ccccc1", "Potency": "inactive"},
      {"smiles": "CCCCOC(=O)COc1ccc(Cl)cc1Cl", "Potency": "inactive"},
      {"smiles": "CC1=CC(=O)NS(=O)(=O)O1", "Potency": "inactive"},
      {"smiles": "COS(C)(=O)=O", "Potency": "inactive"},
      {"smiles": "CCC(O)OC(O)CC", "note": "(stereo not given)", "Potency": "inactive"},
      {"smiles": "CCCCCCCCCCCCc1ccccc1", "Potency": "inactive"},
      {"smiles": "O=C(O)CC(C(=O)O)C(CC(=O)O)C(=O)O", "note": "(stereo not given)", "Potency": "inactive"},
      {"smiles": "O=C(O)c1cc(=O)c2c(OCC(O)COc3cccc4oc(C(=O)O)cc(=O)c34)cccc2o1", "Potency": "inactive"},
      {"smiles": "Fc1ccc(Br)cc1", "Potency": "inactive"},
      {"smiles": "O=c1[nH]c(=O)n([C@H]2CCCO2)cc1F", "Potency": "inactive"},
      {"smiles": "CC(C)(C)[C@@H](O)[C@@H](Cc1ccc(Cl)cc1)n1cncn1", "Potency": "inactive"},
      {"smiles": "CN(C)CCCN", "Potency": "inactive"},
      {"smiles": "OCc1cccnc1", "Potency": "inactive"},
      {"smiles": "COc1ccc(Nc2ccccc2)c(C)c1", "Potency": "inactive"},
      {"smiles": "CSCCC=O", "Potency": "inactive"},
      {"smiles": "Cc1ccc(S(N)(=O)=O)cc1", "Potency": "inactive"},
      {"smiles": "COc1ccc(NC(C)=O)cc1N", "Potency": "inactive"},
      {"smiles": "CCCCCCOCCO", "Potency": "inactive"},
      {"smiles": "O=C(O)CCCCCCCCCCC(=O)O", "Potency": "inactive"},
      {"smiles": "Nc1cc([N+](=O)[O-])ccc1O", "Potency": "54.5 µM (active) and 60.8 µM (active)"},
      {"smiles": "CCCCCCCCCCCCS", "Potency": "inactive"},
      {"smiles": "Cc1ccc(N(C)C)cc1", "Potency": "inactive"},
      {"smiles": "CC(c1cc2ccccc2s1)N(O)C(N)=O", "note": "(stereo not given)", "viability change, negative = cytotoxic": -15.4},
      {"smiles": "O=C(O)c1ccccc1C(c1ccc(O)cc1)c1ccc(O)cc1", "viability change, negative = cytotoxic": 4.99},
      {"smiles": "CCCCCCCC(=O)OC", "Potency": "inactive"},
      {"smiles": "CN(C)CCC(c1ccc(Cl)cc1)c1ccccn1", "note": "(stereo not given)", "Potency": "inactive"},
      {"smiles": "O=C(O)c1cc(O)c(O)c(O)c1", "viability change, negative = cytotoxic": -13.4},
      {"smiles": "CCCCN(CCCC)CCCC", "Potency": "inactive"},
      {"smiles": "Cc1cccc(O)c1", "Potency": "inactive"},
      {"smiles": "CC1CCC2CC1C2(C)C", "note": "(stereo not given)", "Potency": "inactive"}
    ]}
  ]
}
